This is one part of a sample in which hits are shown more often than they occur.
GPT2 inhibitor = Primary qHTS assay for inhibitors of Glutamate pyruvate transaminase 2 (GPT2); Recombinant GPT2, coupled pyruvate oxidase/HRP Amplex Red fluorescence; Potency, µM (top dose mostly 57.7 µM), most hits filed as inhibitors; Alanine aminotransferase 2 (Homo sapiens), Q8TD30; AID 1671188, 2021; 100,000 tested, 0.25% active; note: nearly all actives have a fitted effect of over 60% in size
Target sequence (Q8TD30 whole entry, looked up): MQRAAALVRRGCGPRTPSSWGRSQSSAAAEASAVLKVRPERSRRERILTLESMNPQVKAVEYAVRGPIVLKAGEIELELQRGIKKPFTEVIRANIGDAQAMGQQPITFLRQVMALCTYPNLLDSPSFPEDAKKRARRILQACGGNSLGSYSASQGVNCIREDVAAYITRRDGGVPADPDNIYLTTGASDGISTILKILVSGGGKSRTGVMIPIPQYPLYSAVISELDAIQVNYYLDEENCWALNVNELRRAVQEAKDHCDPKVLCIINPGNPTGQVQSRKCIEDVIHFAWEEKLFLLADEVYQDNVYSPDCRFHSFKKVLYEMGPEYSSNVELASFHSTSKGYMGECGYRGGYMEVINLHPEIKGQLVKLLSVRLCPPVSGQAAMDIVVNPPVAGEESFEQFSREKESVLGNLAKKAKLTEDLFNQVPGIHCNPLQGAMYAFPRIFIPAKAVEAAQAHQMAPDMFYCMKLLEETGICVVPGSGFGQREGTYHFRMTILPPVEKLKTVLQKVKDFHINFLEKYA
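Fluorescence of coupled pyruvate oxidase/HRP/Amplex Red system (50uM Amplex, 30 min, dark) reports pyruvate formed by GPT2. Enzyme reaction: 10ng/uL GPT2, 2mM L-alanine, 250uM a-KG, 30 min room temperature, pH 7.5; 50uM AOA control.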
GPT2 conf = Confirmatory qHTS assay for inhibitors of Glutamate pyruvate transaminase 2 (GPT2); 95 tested, 90% active; Potency, µM, hits mostly inhibitors; AID 1671187, 2021; shares compounds with GPT2 inhibitor; GPT2 enzyme, coupled Amplex Red pyruvate fluorescence
Each line names hits and unclear results; the compound was inactive in the other large screens (follow-up assays come after a bar, where shown). Calls come from the whole dose curve; as a rule, active = well fitted inhibition curve with a large enough effect; inconclusive = small, poorly fitted or top-dose-only effect; inactive = flat fitted curve, though single readings scatter.

COc1ccc(C(C)NC(=O)c2nnn3cc(C)[nH]c(=O)c23)cc1 (configuration not stated)	none
COc1ccccc1Nc1ncc2c(n1)CN(C(=O)c1cccc(N(C)C)c1)CCN2	none
COc1cc(-c2nc3c([nH]2)CCCNC3=O)ccc1O	GPT2 inhibitor inconclusive | GPT2 conf 6.1
Cn1cc(-c2ccc(F)cc2)c2nc(CO)cn2c1=O	none
Cc1ccc(-c2cn3c(n2)CO[C@@H](CNC2CCCC2)C3)cc1	none
COc1cc(C(=O)N2CCC(N3CCN(C)CC3)CC2)ccc1Nc1ncc2c(n1)N(C)c1ccccc1C(=O)N2C	none
COc1ccccc1N1CC2(C1)CN(c1ccccc1)C(=O)O2	none
COc1ccc(-c2cc(C(=O)NCC(C)C)c3c(C4CCNC4)noc3n2)cc1 (configuration not stated)	none
O=C(c1cnccn1)N1CCC2(CC1)NCCc1c2[nH]c2ccccc12	none
C=C1CCC[C@]2(C)CC[C@@H](C(=C)C(=O)O)[C@H](O)[C@@H]12	none
COc1ccc(-c2nc3c([nH]2)CC(C)(C)CNC3=O)cc1OC	none
COc1cccc(CNC(=O)c2cc(-c3ccc([S+](C)(=O)[O-])cc3)nc3c2cnn3C)c1	none
CC(=O)Nc1ccc(S(=O)(=O)N[C@H]2CO[C@H]3[C@@H]2OC[C@@H]3Nc2nccc(-c3cccc(F)c3)n2)cc1	none
CCn1nccc1C(=O)N1C[C@@H](Oc2cccnc2)C[C@@H]1C(=O)NCCOC	none
CCC1C(=O)N(C)c2cnc(Nc3ccc(C(=O)NC4CCN(C)CC4)cc3OC)nc2N1C1CCCC1 (configuration not stated)	none
COc1cccc(CN2CCNc3cc(Nc4cccnc4)ncc3C2)c1	none
COCCN(C)C(=O)c1ccc2c(c1)C1(CCN(CC3CC3)C1)CN2Cc1ccccc1 (configuration not stated)	none
CCN1c2cc(C(=O)NCc3ccccc3C)ccc2C(=O)N2CCCCCC21 (configuration not stated)	none
CN(Cc1cccc(C(F)(F)F)c1)Cc1cccn1C	none
COc1ccc(CNC(=O)[C@H]2O[C@H](CCN3CCC(CO)CC3)CC[C@@H]2O)cc1	none
O=C(c1ccccc1)N1CCNc2cnc(Nc3cccc(F)c3)nc2C1	none
O=C(Cc1cccc(Cl)c1)N1CCc2c(n(Cc3ccccc3)n(-c3ccccc3)c2=O)C1	none
COc1ccc(-c2cn(C)c(=O)n3cc(COc4ccnn4C)nc23)cc1	none
O=C1NCCCCCCN(CC2CCCCC2)[C@H]2CCC[C@@H]12	none
Cn1cc(CN2CCNc3cnc(Nc4ccccc4)cc3C2)cn1	none (no result: GPT2 inhibitor) | GPT2 conf 2.8
O=C(c1ccccc1F)N1CCC(N2CCNC2=O)CC1	none
c1ccc(CN2CCNc3cnc(-c4ccc(N5CCOCC5)cc4)cc3C2)cc1	none
CC1(COc2ccccc2)COc2ccc(C(=O)NCc3ccccc3)cc2N1 (configuration not stated)	none
Cc1cnc(C(=O)N[C@@H]2CCC[C@@H]2C(=O)NCc2cc(F)ccc2F)cn1	none
COc1cccc(N2CC3(COCCN(C(=O)c4ccc(OC)c(OC)c4)C3)C2)c1	none
COc1ccc(N2CC3(C2)CN(c2ccccc2)C(=O)O3)cc1OC	GPT2 inhibitor inconclusive | GPT2 conf inconclusive
COCCNC(=O)c1cc(N2CCOCC2)cc2c1OCCN2C	none (no result: GPT2 inhibitor) | GPT2 conf 1.6
COc1ccc(OC)c(CN2CCNc3cc(Nc4ccccc4)ncc3C2)c1	none
COc1ccc(Nc2cc(C(=O)NCc3cccnc3)c3c(c2)ncn3C)cc1	none (no result: GPT2 inhibitor) | GPT2 conf 3.1
Cc1cnc(C(=O)N2CCC3(CC2)CCC(O)(CN(C)C)CC3)cn1	none
CCc1ccccc1CN1CCCC12Cc1ccccc1CNC2=O (configuration not stated)	none
Cn1cnnc1-c1nn(C)c2c1CNCC2	none
c1ccc(CN2CCNc3cc(Nc4ccc(N5CCOCC5)cc4)ncc3C2)cc1	GPT2 inhibitor inconclusive | GPT2 conf 4.4
CN(C)[C@H]1CCN(C(=O)c2ccccc2-n2cncn2)C[C@H]1CCC(=O)O	none
O=C1NCCCc2[nH]c(-c3nc(-c4ccncc4)n[nH]3)nc21	none
COc1cccc(CN2CCNc3cnc(OCc4cccnc4)cc3C2)c1	none
O=C1CC(c2ccccc2)N(C(=O)CC2CCCCC2)CCCCCCN1 (configuration not stated)	none
C[S+](=O)([O-])N1CC2(CCCN2Cc2cccnc2)Cc2ccccc21 (configuration not stated)	none
CN(C)c1ncc2c(n1)C(C)(C(=O)NCC1CC1)CCC2 (configuration not stated)	none
CN(C)c1cccc(C(=O)N2CCNc3cnc(Nc4ccc(N5CCOCC5)cc4)nc3C2)c1	GPT2 inhibitor 2µM | GPT2 conf 1.9
CC(=O)N[C@H](C)c1c(-c2ccc(F)cc2)noc1C(=O)O	none
COc1ccc(OC)c(CN2CCNc3cnc(OCc4cccnc4)cc3C2)c1	none
CN1CCOc2c(C(=O)NCc3cccnc3)cc(-c3ccc(N4CCOCC4)cc3)cc21	none
COc1ccc(OC)c(CN2CCNc3cnc(Nc4cccnc4)cc3C2)c1	GPT2 inhibitor inconclusive | GPT2 conf 5.6
COc1cccc(C(=O)N2CC(F)(F)C[C@H]2c2nc(C)no2)c1	none
Fc1cccc(CN2CCNc3cc(Nc4ccccc4)ncc3C2)c1	none
CC(C)(C)c1cc(C[C@H]2CNCC[C@H]2CC(=O)NC2CCCCC2)no1	none
c1ccc2c(c1)CCCN2CCCNc1ncncn1	none
C=CC(=O)Nc1cccc(Nc2nc(Nc3ccc(NC4CN(CCF)C4)cc3OC)ncc2C(F)(F)F)c1	GPT2 inhibitor 8.9µM | GPT2 conf 3.1
CC(=O)NCC(=O)N1C2CCC1c1cc(Nc3ncc(C(F)(F)F)c(NC4CCC4)n3)ccc12 (configuration not stated)	none
C[C@@]1(O)CCN(Cc2cc(F)c(F)cc2F)C[C@H]1N1CCCC1	none
Cn1nccc1OCc1cn2c(=O)n(C)cc(-c3ccc(F)cc3)c2n1	none (no result: GPT2 inhibitor) | GPT2 conf 6.3
CN(C)c1cccc(Nc2cc3c(cn2)CN(Cc2ccccc2)CCN3)c1	none
c1cncc(-c2ccnc(NCCCn3nccc3C3CC3)n2)c1	none
C/C(=N\O)[C@@H](C)NCC(C)(C)CN[C@H](C)/C(C)=N/O	none
c1cncc(-c2ccnc(NCCCN3CCCc4ccccc43)n2)c1	GPT2 inhibitor inconclusive | GPT2 conf 2.2
CC(C)CN1CCOC[C@H](Oc2ccccc2)C1	none
CCC1CN(Cc2nc(-c3ccc(OC)cc3F)oc2C)CCN1C(C)C (configuration not stated)	none
Cn1c(=O)n([C@H]2CCCN(C(=O)CCc3nc(-c4ccccc4)no3)C2)c2ncccc21	none
CCOc1cc(N2CCC(O)CC2)ccc1Nc1ncc2c(n1)N(C)c1ccccc1C(=O)N2C	GPT2 inhibitor 12µM | GPT2 conf 3.1
Cc1ccc(-c2cc(C(=O)NCc3cccnc3)c3c(c2)ncn3C)cn1	none
COc1cccc(CN2Cc3cc(NC(=O)c4cccc(F)c4)ccc3OC(C)C2=O)c1 (configuration not stated)	none
Cn1cnc2cc(-c3ccc(CO)cc3)cc(C(=O)NCc3cccnc3)c21	none
COc1cccc(N2C(=O)NC(=NC3CCCC3)C23CCN(CC2CCCCC2)C3)c1 (configuration not stated)	none
C=CC(=O)Nc1cccc(Nc2nc(Nc3ccc(OCCOC)cc3)ncc2F)c1	none
CN1CCOc2c(C(=O)NCC[S+](C)(=O)[O-])cc(-c3ccccc3)cc21	none
O=C(c1cnccn1)N1CCC2(CC1)CCC(O)(CN1CCc3ccccc31)CC2	GPT2 inhibitor inconclusive | GPT2 conf 1.1

Source: PubChem BioAssay
